Bioassay records (PubChem)
Compounds with a hit are over-represented: about 19% of the library has one in this group of screens.
HepG2 viability: counter-screen for TGF-b inhibitors: cytotoxicity in HepG2 cells; AID 588856; HepG2 CAGA-GFP viability, ATP luminescence, 18 h; 410,000 compounds, 0.76% hits; Potency, µM (titrated, usually from 46.1 µM), hits mostly cytotoxic
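HepG2 CAGA-GFP cells (1000/well, DMEM with 1% FBS) received compound, then TGF-beta at 500 pg/mL final, and were incubated 18 hours at 37 degrees C. Viability was read by CellTiter-Glo luminescence. Media-only wells were set as complete cell-killing and DMSO as no toxicity.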
IL1B secr inh: blocks inflammasome-driven IL-1 beta release; THP-1 LPS/ATP IL-1B secretion, AlphaLISA, 16 h; stronger effect = lower value; 360,000 compounds, 4.7% hits; activity change, % at 57.5 µM; in the data active = activity change below about -50%; inconclusive = mostly about -30% to -49%
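THP-1 cells pretreated 1 hr with compounds (up to 57.5 uM final), then stimulated with LPS (250 ng/mL final) plus ATP (1.25 mM final); secreted IL-1B measured by AlphaLISA after 16 hr, decreased signal indicating inhibition.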
TDP1 cell CPT: growth inhibition of DT40 Tdp1-/-;hTDP1 cells with camptothecin (screen for TDP1 inhibitors) | chicken DT40 Tdp1-/-;hTDP1 cells + 20 nM CPT, ATP luminescence, 48 h | Potency, µM (doses to about 46.2 µM), most hits filed as inhibitors | 420,000 compounds, 12% hits | AID 686979; note: nearly all actives have a fitted effect of over 55% in size
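Chicken DT40 Tdp1-/- cells stably complemented with human TDP1 were seeded at 400 cells/well in medium containing 20 nM camptothecin, exposed to pin-transferred compounds, and grown at 37 °C for at least 48 hr. Viability was read as ATP luminescence.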
TDP1 cell noCPT: qHTS for Inhibitors of human tyrosyl-DNA phosphodiesterase 1 (TDP1): qHTS in cells in absence of CPT. DT40 Tdp1-/- hTDP1 cells, no CPT, ATP luminescence, 48 h. Potency, µM (doses to about 46.2 µM), actives largely listed as inhibitors. 420,000 compounds, 15% hits. AID 686978, 2013; note: nearly all actives have a fitted effect of over 55% in size
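Stably hTDP1-transfected Tdp1-null chicken DT40 cells were treated with library compounds minus camptothecin and grown for at least 48 hr at 37 °C, after which cellular ATP was quantified by luminescence.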
ASM inhibitor: human S-ASM enzyme inhibition | AID 504937 | 340,000 compounds, 0.006% hits | Potency, µM (highest dose often 57.5 µM), hits mostly inhibitors | placental ASM, HMU-PC fluorogenic substrate, 60 min | P17405
Target sequence (P17405 47-631 limits assumed): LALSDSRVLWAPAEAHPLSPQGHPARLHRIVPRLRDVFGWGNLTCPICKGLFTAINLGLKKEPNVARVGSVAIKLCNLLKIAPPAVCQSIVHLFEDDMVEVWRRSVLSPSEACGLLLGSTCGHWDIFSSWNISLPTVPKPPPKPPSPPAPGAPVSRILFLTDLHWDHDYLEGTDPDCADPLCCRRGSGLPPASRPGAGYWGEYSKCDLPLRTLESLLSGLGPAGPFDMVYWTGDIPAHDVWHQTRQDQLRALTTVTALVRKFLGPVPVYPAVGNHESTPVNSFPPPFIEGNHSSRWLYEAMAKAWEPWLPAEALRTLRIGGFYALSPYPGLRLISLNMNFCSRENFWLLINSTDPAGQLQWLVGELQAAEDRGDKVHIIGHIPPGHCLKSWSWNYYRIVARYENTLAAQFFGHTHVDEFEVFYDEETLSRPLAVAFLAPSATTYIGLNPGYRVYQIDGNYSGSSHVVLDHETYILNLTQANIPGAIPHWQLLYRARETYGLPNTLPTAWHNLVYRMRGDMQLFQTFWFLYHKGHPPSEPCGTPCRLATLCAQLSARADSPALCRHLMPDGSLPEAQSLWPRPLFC
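Fluorescence read-out (Ex 386 nm, Em 447 nm) after stopping the reaction at pH 10. Enzyme: ASM from human placenta; substrate HMU-PC0, 9 uM final; 60 min, 37 °C. Compound preincubation 10 min, ambient temperature.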
TGFb SMAD3 inh: blocks TGF-b signaling; Potency, µM (titrated, usually from 46.1 µM), actives largely listed as inhibitors; HepG2 CAGA-GFP TGF-b/SMAD3 reporter, GFP fluorescence, 18 h; TGF-beta stimulated, 500 pg/mL final; 410,000 compounds, 1.2% hits; note: nearly all actives have a fitted effect of over 65% in size
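Using HEPG2 CAGA-GFP reporter cells at 1000 cells/well, we pinned test compounds, stimulated with recombinant TGF-beta (500 pg/mL final) and measured total well GFP after 18 h.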
Hits are given with their value; 0 = inactive; ? = inconclusive; - = no result given; [ ] = remark or other dose. Unless noted, calls come from the whole dose curve; as a rule, active = well fitted curve in the direction sought with a large enough effect; inconclusive = small, poorly fitted or top-dose-only effect, or another doubt; inactive = no such curve, though single readings can be large; an effect the other way counts as inactive or inconclusive.

SMILES	HepG2 viability	IL1B secr inh	TDP1 cell CPT	TDP1 cell noCPT	ASM inhibitor	TGFb SMAD3 inh
Clc1cc(I)cc(Cl)c1NC1=NCCN1	0	0	0	0	0	0
CC(NC1=NCCS1)c1ccccc1 (stereo unspecified)	0	0	0	0	0	0
Cc1ccc2[nH]c3c(c2c1)CN(C(=O)CN1C[C@H]2C[C@@H](C1)c1cccc(=O)n1C2)CC3	0	0	0	0	0	0
O=C(CN1CC=C(c2ccccc2)CC1)NC(=O)NCc1ccccc1	0	0	?	?	0	0
CCN(CC)C(=O)c1ccc(NC(=O)CN2CCc3cc(OC)c(OC)cc3C2)cc1	0	0	0	0	0	0
c1ccc2sc(C3(N4CCCC4)CCCCC3)cc2c1	-	-	?	21µM	-	-
COc1cc2c(cc1OC)-c1c(O)c(OC)cc3c1[C@H](C2)N(C)CC3	-	-	?	23.7µM	-	-
O=C1C[C@@H]2OCC=C3CN4CC[C@]56c7ccccc7N1[C@H]5[C@H]2[C@H]3C[C@H]46	-	-	-	0	-	-
COc1ccc2c(c1)CC[C@@H]1[C@@H]2CC[C@]2(C)[C@@H](NCCCCCCN3C(=O)C=CC3=O)CC[C@@H]12	-	-	?	22.5µM	-	-
COc1cc(OC)cc(C(=O)Nc2ccc(Br)cc2C(=O)c2ccccc2)c1	0	0	0	0	0	0
C/C1=C\[C@@H](C)C/C=C/[C@H]2[C@@H]3O[C@]3(C)[C@@H](C)[C@H]3[C@H](Cc4c[nH]c5ccccc45)NC(=O)[C@]32C(=O)/C=C/C(=O)[C@@H]1O	0	-105.0	0.146µM	0.146µM	0	2.82µM
COc1cc(/C=C/c2nc3ccccc3c(=O)n2-c2ccc(Br)c(C)c2)ccc1O	0	-	21µM	16µM	-	?
CC(C)[C@H](NC(=O)[C@H](CCC(=O)O)NC(=O)[C@H](Cc1ccccc1)NC(=O)[C@H](C)NC(=O)[C@@H](N)Cc1ccc(O)cc1)C(=O)N[C@H](C(=O)NCC(N)=O)C(C)C	-	-	?	0[4.12 µM]	-	-
CCCN(C(=O)c1cc2c(=O)oc3ccccc3c2s1)c1cccc(Cl)c1	0	-	0	0	-	?
CN1CCN(C(=O)COc2ccc(N(C)S(=O)(=O)c3ccc(F)cc3)cc2)CC1	0	0	0	?	0	0
Cc1nc2ccc(Cl)cn2c1P(=S)(N1CCOCC1)N1CCOCC1	0	0	15µM	?	0	0
Cc1ccc(O)c(C(=O)c2cc(C(=O)NCc3ccccc3)c(=O)n(Cc3ccccc3)c2)c1	0	0	7.3µM	12µM	0	0
C[C@@H]1CN([C@H](C)CO)C(=O)c2cc(/C=C/c3ccccc3)cnc2O[C@H]1CN(C)C(=O)NC1CCCCC1	0	?	?	?	-	0
N#Cc1ccc(NC(=O)CN2CCN(C(=O)c3cccs3)CC2)cc1Cl	0	0	?	16.4µM	0	0
c1ccc(C2NCCc3[nH]cnc32)cc1 (stereo unspecified)	0	0	0	0	0	0
CCCCCCCCC(=O)NCc1ccc(O)c(OC)c1	0	0	?	?	0	0
Cc1c(C)c2c(c(C)c1OC(=O)CCC(=O)OCCO)CC[C@@](C)(CCC[C@H](C)CCC[C@H](C)CCCC(C)C)O2	-	-	11µM	?	-	-
CCC(=Nc1ccc2c(c1)CCC2)c1c(O)n(C2CCCCC2)c(=O)[nH]c1=O	0	0	29.1µM	18.4µM	0	0
O=C(Nc1ncc(Cc2ccccc2)s1)C1=NCCN1	0	0	0	?	0	0
ClCCN(CCCl)c1ccc(C2=NCCc3ccccc32)cc1	0	-78	23µM	?	0	?
